Assay results taken from PubChem BioAssay AID1626 (SRMLSC, 2009).
The campaign covered roughly 220,000 compounds. About 2,000 (0.91%) were called active. Not shown: some 2% with an inconclusive outcome. A selection follows. Entries with a potency or affinity are not part of this list. A number with no mark means an inactive call. Rule as the data show it: inconclusive = inhibition above about 80% without an active follow-up result; inactive = below that; test concentration not stated here.

Experiment: M. tuberculosis H37Rv growth inhibitors, H37Rv strain (AID 1626);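 also: bacteria incubated seven days before Alamar blue readout; 0% = bacteria only wells and 100% = bacteria with antibiotic wells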
Conditions: hits give high values, concentration not given here

**Q.** Which inhibition does the source give for `O=C(NCc1ccccn1)/C(=N/O)c1ccccc1` here?
**A.** 1.57%

**Q.** Which inhibition does the source give for `COc1ccc(N2C(=O)NC(NC(=O)c3cccnc3)(C(F)(F)F)C2=O)cc1` (configuration not stated) here?
**A.** -4.91%

**Q.** With `Cc1nccc(-c2cc(-c3ccc(Cl)cc3Cl)no2)n1` as the molecule, how does the inhibition read?
**A.** 0.59%

**Q.** Which inhibition does the source give for `Cc1onc(-c2ccccc2)c1C(=O)NNC(=S)NC(=O)/C=C/c1cccs1` here?
**A.** 5.26%

**Q.** Which inhibition does the source give for `O=C(N/N=C/c1cc([N+](=O)[O-])ccc1O)C1CC1` here?
**A.** 9.15%

**Q.** Which inhibition does the source give for `Cc1nn(-c2ccc(F)cc2)c2sc(C(=O)OC3CCOC3=O)cc12` (configuration not stated) here?
**A.** -1.05%

**Q.** Which inhibition does the source give for `Cc1ccc(S(=O)(=O)Nc2ccc3c(c2)nc(C)n3C)cc1` here?
**A.** 2.7%

**Q.** With `COc1cc(/C=C2\COC/C(=C\c3cc(OC)c(OC)c(OC)c3)C2=O)cc(OC)c1OC` as the molecule, how does the inhibition read?
**A.** 21.1%

**Q.** With `COc1ccc(/C=C2\Cc3ccccc3C2=O)cc1OC` as the molecule, how does the inhibition read?
**A.** 4.06%

**Q.** Which inhibition does the source give for `O=C1/C(=C/c2cccs2)COc2ccccc21` here?
**A.** 4.75%

**Q.** With `COc1ccc(/C=C2/CCc3ccccc3C2=O)cc1OC` as the molecule, how does the inhibition read?
**A.** 5.56%

**Q.** For `CNc1ccc(/C=C2\COc3ccccc3C2=O)cc1[N+](=O)[O-]`, which inhibition is on record?
**A.** 10.8%

**Q.** Which inhibition does the source give for `COc1cc(/C=C2/CC/C(=C/c3ccc(O)c(OC)c3)C2=O)ccc1O` here?
**A.** -0.8%

**Q.** Which inhibition does the source give for `CCC(C)NC(=O)CSc1nc2ccccc2c(=O)n1CCCC(=O)NCC1CCCO1` (configuration not stated) here?
**A.** -0.9%

**Q.** With `Cc1nn(Cc2ccccc2)c(Cl)c1C(=O)OCC#N` as the molecule, how does the inhibition read?
**A.** 2.96%

**Q.** Which inhibition does the source give for `Cc1cccc(NC(=O)CSc2ccc(C(N)=O)cc2[N+](=O)[O-])c1C` here?
**A.** -7.31%

**Q.** Which inhibition does the source give for `O=C(O)CCC(=O)Nc1ccccc1C(=O)NCc1ccco1` here?
**A.** -1.28%

**Q.** Which inhibition does the source give for `Cc1ccc(NC(=S)N/N=C2/CCCCc3ccccc32)cc1` here?
**A.** -0.29%

**Q.** Which inhibition does the source give for `COc1ccc2nc(NC(=O)CSc3nnc(-c4ccoc4C)n3C)sc2c1` here?
**A.** 0.74%

**Q.** With `COCCOC(=O)c1c(NC(=O)CN2CCc3ccccc32)sc(C(N)=O)c1C` as the molecule, how does the inhibition read?
**A.** 6.77%

**Q.** For `CCn1cc(C(=O)O)c(=O)c2cnc(N3CCN(C(=S)Nc4ccccc4C(F)(F)F)CC3)nc21`, which inhibition is on record?
**A.** -8%

**Q.** With `O=C(O)C(Cc1c[nH]c2ccccc12)N1Cc2ccccc2C1=O` (configuration not stated) as the molecule, how does the inhibition read?
**A.** -8.14%

**Q.** Which inhibition does the source give for `CC(C)CNC(=O)NC1C(NC(=O)NCC(C)C)N(C)C(=O)N1C` (configuration not stated) here?
**A.** -2.11%

**Q.** With `O=C(Nc1ccc(N2CCOCC2)cc1)c1cc2c(s1)CCCC2` as the molecule, how does the inhibition read?
**A.** -7.27%

**Q.** With `COc1ccc2nc(N=Nc3c(O)ccc4ccccc34)sc2c1` as the molecule, how does the inhibition read?
**A.** 13.7%

**Q.** With `COc1ccc2nc(/N=C\N(C)C)sc2c1` as the molecule, how does the inhibition read?
**A.** 5.98%

**Q.** For `CC(C)(C)C(=O)NNC(=O)c1cc2sccc2s1`, which inhibition is on record?
**A.** 13.2%

**Q.** Which inhibition does the source give for `CCCS/C(N)=N/N=C/c1ccccc1O` here?
**A.** 4.15%

**Q.** With `CC(=O)c1ccccc1OCC(O)CN1CCN(CCN2C(=O)c3cccc4cccc(c34)C2=O)CC1` (configuration not stated) as the molecule, how does the inhibition read?
**A.** 39.8%

**Q.** With `CCOc1ccccc1C(=O)N1CCN(C(c2ccccc2)c2ccccc2)CC1` as the molecule, how does the inhibition read?
**A.** 0.97%

**Q.** Which inhibition does the source give for `CC1=CC(=O)N(c2ccc(C)cc2)C1c1ccc(Cl)cc1` (configuration not stated) here?
**A.** 11.2%

**Q.** With `Cc1ccc2c(c1)c1c(n2CC(O)CNC2CCCC2)CCCC1` (configuration not stated) as the molecule, how does the inhibition read?
**A.** 27.5%

**Q.** For `Cc1ccc2c(c1)c1c(n2CC(O)CNC(C)(C)C)CCCC1` (configuration not stated), which inhibition is on record?
**A.** 3.21%

**Q.** For `COc1ccc(OC)c(NC(=O)CCc2c[nH]c3ccccc23)c1`, which inhibition is on record?
**A.** 11.6%

**Q.** With `COc1ccc(Oc2ccc(NC(=O)c3ccccc3C)cc2)cc1` as the molecule, how does the inhibition read?
**A.** 9.33%

**Q.** Which inhibition does the source give for `COc1ccc(NC(=O)c2cc(Cl)ccc2Cl)c([N+](=O)[O-])c1` here?
**A.** 0.17%

**Q.** Which inhibition does the source give for `Cc1ccc(NC(=O)Nc2nnc(-c3ccccc3)o2)cc1` here?
**A.** 3.09%

**Q.** For `Cc1ccccc1C(=O)Nc1nnc(-c2cccnc2)o1`, which inhibition is on record?
**A.** 20.8%

**Q.** Which inhibition does the source give for `COc1ccc(-c2nnc(NC(=O)C3CC3)o2)cc1` here?
**A.** 14.1%

**Q.** Which inhibition does the source give for `Cc1ccccc1C(=O)Nc1nnc(-c2ccncc2)o1` here?
**A.** 1.04%

**Q.** Which inhibition does the source give for `CCSc1nnc(-c2ccc(OC)cc2)o1` here?
**A.** 10.5%

**Q.** With `COc1ccc(-c2nnc(NC(=O)C(C)C)o2)cc1` as the molecule, how does the inhibition read?
**A.** 28.3%

**Q.** For `O=C(N/N=C/c1ccc2c(c1)OCO2)c1cc(-c2ccccc2Cl)nc2ccccc12`, which inhibition is on record?
**A.** 4.7%

**Q.** With `CSc1ccc(/C=C/C(=O)OCC(=O)NC(C)C)cc1` as the molecule, how does the inhibition read?
**A.** 0.59%

**Q.** With `O=C(Nc1ccccc1)NC1CCN(Cc2ccccc2)CC1` as the molecule, how does the inhibition read?
**A.** -1.63%

**Q.** With `O=C(Cn1c(=O)n(CC2CCCO2)c(=O)c2ccccc21)c1ccccc1` (configuration not stated) as the molecule, how does the inhibition read?
**A.** 1.39%

**Q.** With `O=C(CCCSc1nc2sc3c(c2c(=O)[nH]1)CCC3)NCCO` as the molecule, how does the inhibition read?
**A.** -2.38%

**Q.** With `O=C(NNC(=O)c1cccnc1)Nc1ccc(Cl)c(Cl)c1` as the molecule, how does the inhibition read?
**A.** -1.69%

**Q.** Which inhibition does the source give for `C=CCn1c(SCn2nnc3ccccc3c2=O)nc2scc(-c3cccs3)c2c1=O` here?
**A.** -6.52%

**Q.** For `COc1cc(CCC(O)CC(=O)CCc2ccccc2)ccc1O` (configuration not stated), which inhibition is on record?
**A.** -13%

**Q.** Which inhibition does the source give for `COc1ccc(-c2nnc(-c3ccc(OCC(C)C)cc3)o2)cc1` here?
**A.** -2.52%

**Q.** With `CCOC(=O)CNC(=O)Nc1nnc(-c2ccc(OCC)cc2)o1` as the molecule, how does the inhibition read?
**A.** -3.79%

**Q.** With `O=C(Nc1nn[nH]n1)c1cccc([N+](=O)[O-])c1` as the molecule, how does the inhibition read?
**A.** 2.86%

**Q.** With `O=C(Nc1nnc(-c2cccnc2)o1)c1cccc([N+](=O)[O-])c1` as the molecule, how does the inhibition read?
**A.** 74.6%

**Q.** For `CC(C)(C)c1cc(NC(=O)COc2ccc(Br)cc2)n(-c2ccccc2)n1`, which inhibition is on record?
**A.** -8.73%

**Q.** Which inhibition does the source give for `COCCCNC(=O)c1ccc(-n2nc(C(F)(F)F)cc2-c2cccs2)cc1` here?
**A.** 2.29%

**Q.** With `CC1=CC(c2ccc(Cl)cc2)n2nc(NS(=O)(=O)c3ccc(C)cc3)nc2N1` (configuration not stated) as the molecule, how does the inhibition read?
**A.** -12.5%

**Q.** Which inhibition does the source give for `CC1(C)CC(NC(=S)NC2CC2)CC(C)(C)N1` here?
**A.** -4.39%

**Q.** Which inhibition does the source give for `O=C(CCCC(=O)OCC(=O)c1cccs1)Nc1ccc(F)cc1` here?
**A.** -9.65%

**Q.** With `Cc1ccc(Oc2ccc(NC(=O)CCC(=O)OCC(=O)c3cccs3)cc2)cc1C` as the molecule, how does the inhibition read?
**A.** -2.17%

**Q.** Which inhibition does the source give for `O=C(c1cccnc1)N1CCC(Oc2ccc(C(=O)N3CCCCO3)cc2)CC1` here?
**A.** 4.71%

**Q.** With `COCCN(C(=S)Nc1ccc(C)cc1)C(C)c1cccnc1` (configuration not stated) as the molecule, how does the inhibition read?
**A.** -5.81%
